# Assay results published in the supplement of paper PMC10849652.
# Of roughly 8,800 targets only a part is listed; those with a hit were picked by preference. About 0.5% of all pairs of compound and target were hits. Values without a mark were called inactive.
# Tests used:
# Experiment in all cases: log2 fold change, soluble protein after heating vs DMSO (PISA); higher = thermal stabilisation; K562 lysate, 10 uM; active = over 0.2 and 3.5 SD of the protein, either way, in both replicates (recomputed)
# alvocidib = compound: CN1CC[C@H](c2c(O)cc(O)c3c(=O)cc(-c4ccccc4Cl)oc23)[C@H](O)C1 [alvocidib]
# Method in brief: (§1)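 K562 pellets were dounce-homogenised in PBS pH 7.4 containing 1 mM MgCl2, and the crude extract, at 1 mg/mL protein, was exposed to 10 μM compound for 30 min. Aliquots were heated for 3 min across 48°C-58°C, pooled, brought to 0.5% NP-40 at 4°C and spun at 21,000xg for 90 min, with the supernatant taken as soluble protein. TMTpro 16plex LC-MS/MS with equalised channel sums quantified that protein. Values are log-two fold changes in thermal stability relative to solvent controls, taken from duplicates.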
# Tubastatin A = compound: CN1CCc2c(c3ccccc3n2Cc2ccc(C(=O)NO)cc2)C1 [Tubastatin A]
# Method in brief: as §1
# [1] = compound: CNC(=O)C1=CC=CC=C1NC2=NC(=NC=C2Cl)NC3=C(C=C(C=C3)N4CCOCC4)OC
# Method in brief: as §1
# defactinib = compound: CNC(=O)c1ccc(Nc2ncc(C(F)(F)F)c(NCc3nccnc3N(C)S(C)(=O)=O)n2)cc1 [defactinib]
# Method in brief: as §1
# [2] = compound: CNc1nc(-c2ccc3c(N)n[nH]c3c2)cc(N2C[C@@H](C(=O)NC3CCCCC3)CC[C@H]2C)n1
# Method in brief: as §1
# encorafenib = compound: COC(=O)N[C@@H](C)CNc1nccc(-c2cn(C(C)C)nc2-c2cc(Cl)cc(NS(C)(=O)=O)c2F)n1 [encorafenib]
# Method in brief: as §1
# [3] = compound: COC(=O)[C@H](CCSC)NC(=O)C1=C(C=C(C=C1)NC[C@H](CS)N)C2=CC=CC=C2
# Method in brief: as §1
# alisertib = compound: COc1cc(Nc2ncc3c(n2)-c2ccc(Cl)cc2C(c2c(F)cccc2OC)=NC3)ccc1C(=O)O [alisertib]
# Method in brief: as §1
# [4] = compound: COc1cc2nc(-c3cc(F)ccc3O)nc(N[C@@H]3CNC[C@H]3C(C)(C)O)c2cc1OC
# Method in brief: as §1
# gefitinib = compound: COc1cc2ncnc(Nc3ccc(F)c(Cl)c3)c2cc1OCCCN1CCOCC1 [gefitinib]
# Method in brief: as §1
# lapatinib = compound: CS(=O)(=O)CCNCc1ccc(-c2ccc3ncnc(Nc4ccc(OCc5cccc(F)c5)c(Cl)c4)c3c2)o1 [lapatinib]
# Method in brief: as §1
# pictilisib = compound: CS(=O)(=O)N1CCN(Cc2cc3nc(-c4cccc5[nH]ncc45)nc(N4CCOCC4)c3s2)CC1 [pictilisib]
# Method in brief: as §1
# crizotinib = compound: C[C@@H](Oc1cc(-c2cnn(C3CCNCC3)c2)cnc1N)c1c(Cl)ccc(F)c1Cl [crizotinib]
# Method in brief: as §1
# [5] = compound: C[C@H](C1=CC=C(C=C1)C(=O)NC2=C3C=CNC3=NC=C2)N
# Method in brief: as §1
# duvelisib = compound: C[C@H](Nc1ncnc2nc[nH]c12)c1cc2cccc(Cl)c2c(=O)n1-c1ccccc1 [duvelisib]
# Method in brief: as §1
# gandotinib = compound: Cc1cc(Nc2cc(CN3CCOCC3)c3nc(C)c(Cc4ccc(Cl)cc4F)n3n2)n[nH]1 [gandotinib]
# Method in brief: as §1
# tozasertib = compound: Cc1cc(Nc2cc(N3CCN(C)CC3)nc(Sc3ccc(NC(=O)C4CC4)cc3)n2)n[nH]1 [tozasertib]
# Method in brief: as §1
# doramapimod = compound: Cc1ccc(-n2nc(C(C)(C)C)cc2NC(=O)Nc2ccc(OCCN3CCOCC3)c3ccccc23)cc1 [doramapimod]
# Method in brief: as §1
# bafetinib = compound: Cc1ccc(NC(=O)c2ccc(CN3CC[C@H](N(C)C)C3)c(C(F)(F)F)c2)cc1Nc1nccc(-c2cncnc2)n1 [bafetinib]
# Method in brief: as §1
# [6] = compound: Cc1cccc(CC(=O)N2CCc3c2ccc(-c2cn(C)c4ncnc(N)c24)c3F)n1
# Method in brief: as §1
# Sequence of UniProt Q9Y5L0 (Q9Y5L0 whole entry, looked up): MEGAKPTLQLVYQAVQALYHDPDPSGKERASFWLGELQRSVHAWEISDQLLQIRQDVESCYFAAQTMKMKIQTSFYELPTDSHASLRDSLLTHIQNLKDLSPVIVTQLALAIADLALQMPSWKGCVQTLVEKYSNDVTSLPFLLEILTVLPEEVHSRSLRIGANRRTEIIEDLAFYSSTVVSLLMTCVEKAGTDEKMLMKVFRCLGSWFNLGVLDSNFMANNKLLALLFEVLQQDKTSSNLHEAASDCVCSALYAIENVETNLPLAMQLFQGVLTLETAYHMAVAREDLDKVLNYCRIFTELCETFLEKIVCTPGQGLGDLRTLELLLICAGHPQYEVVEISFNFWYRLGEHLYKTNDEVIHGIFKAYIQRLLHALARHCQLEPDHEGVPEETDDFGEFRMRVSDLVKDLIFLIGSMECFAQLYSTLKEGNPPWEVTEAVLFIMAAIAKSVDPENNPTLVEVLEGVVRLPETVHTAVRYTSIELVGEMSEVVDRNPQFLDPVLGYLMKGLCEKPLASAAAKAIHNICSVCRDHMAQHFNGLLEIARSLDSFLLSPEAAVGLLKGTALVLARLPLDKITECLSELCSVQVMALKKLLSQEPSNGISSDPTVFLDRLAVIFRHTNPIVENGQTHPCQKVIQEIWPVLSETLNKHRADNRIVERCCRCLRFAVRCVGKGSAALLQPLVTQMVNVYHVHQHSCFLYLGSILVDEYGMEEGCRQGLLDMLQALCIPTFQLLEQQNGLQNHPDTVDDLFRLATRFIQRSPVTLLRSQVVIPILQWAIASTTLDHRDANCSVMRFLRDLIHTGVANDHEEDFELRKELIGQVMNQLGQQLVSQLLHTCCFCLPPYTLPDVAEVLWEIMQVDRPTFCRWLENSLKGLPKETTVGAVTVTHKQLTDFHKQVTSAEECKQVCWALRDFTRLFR
# Sequence of UniProt P67936 (P67936 whole entry, looked up): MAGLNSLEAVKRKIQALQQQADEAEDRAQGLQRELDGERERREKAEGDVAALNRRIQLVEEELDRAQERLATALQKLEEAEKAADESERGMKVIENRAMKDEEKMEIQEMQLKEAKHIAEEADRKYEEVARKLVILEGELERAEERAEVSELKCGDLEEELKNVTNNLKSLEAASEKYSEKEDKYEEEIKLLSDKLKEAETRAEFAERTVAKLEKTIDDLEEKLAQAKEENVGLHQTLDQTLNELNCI
# Sequence of UniProt Q14258 (Q14258 whole entry, looked up): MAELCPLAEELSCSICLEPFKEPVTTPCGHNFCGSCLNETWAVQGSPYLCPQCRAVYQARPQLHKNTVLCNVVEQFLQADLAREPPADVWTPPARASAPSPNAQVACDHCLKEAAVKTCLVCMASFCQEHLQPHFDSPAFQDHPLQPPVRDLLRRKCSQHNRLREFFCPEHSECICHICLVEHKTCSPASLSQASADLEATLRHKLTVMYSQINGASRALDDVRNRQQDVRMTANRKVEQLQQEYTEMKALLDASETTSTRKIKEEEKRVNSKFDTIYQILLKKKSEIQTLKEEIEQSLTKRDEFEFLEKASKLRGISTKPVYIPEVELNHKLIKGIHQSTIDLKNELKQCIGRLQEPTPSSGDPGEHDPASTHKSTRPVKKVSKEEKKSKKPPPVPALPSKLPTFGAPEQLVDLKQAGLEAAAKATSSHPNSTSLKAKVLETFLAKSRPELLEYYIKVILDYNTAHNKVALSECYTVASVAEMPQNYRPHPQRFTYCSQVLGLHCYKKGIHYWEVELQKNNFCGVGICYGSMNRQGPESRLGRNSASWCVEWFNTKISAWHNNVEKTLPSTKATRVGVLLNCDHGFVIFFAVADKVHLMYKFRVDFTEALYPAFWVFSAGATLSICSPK
# Sequence of UniProt P42167 (P42167 whole entry, looked up): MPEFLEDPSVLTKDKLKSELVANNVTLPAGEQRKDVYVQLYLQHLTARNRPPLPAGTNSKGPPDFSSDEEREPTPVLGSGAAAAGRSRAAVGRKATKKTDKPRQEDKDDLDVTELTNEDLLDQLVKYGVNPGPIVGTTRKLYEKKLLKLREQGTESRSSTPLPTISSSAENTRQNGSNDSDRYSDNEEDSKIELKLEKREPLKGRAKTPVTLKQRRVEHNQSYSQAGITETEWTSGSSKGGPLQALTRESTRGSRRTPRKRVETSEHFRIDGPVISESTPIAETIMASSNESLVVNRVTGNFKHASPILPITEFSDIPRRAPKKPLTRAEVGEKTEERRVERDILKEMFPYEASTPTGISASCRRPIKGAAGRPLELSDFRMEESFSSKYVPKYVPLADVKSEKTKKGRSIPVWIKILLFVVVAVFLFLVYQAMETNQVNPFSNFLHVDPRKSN
# Sequence of UniProt Q9UKE5 (Q9UKE5 whole entry, looked up): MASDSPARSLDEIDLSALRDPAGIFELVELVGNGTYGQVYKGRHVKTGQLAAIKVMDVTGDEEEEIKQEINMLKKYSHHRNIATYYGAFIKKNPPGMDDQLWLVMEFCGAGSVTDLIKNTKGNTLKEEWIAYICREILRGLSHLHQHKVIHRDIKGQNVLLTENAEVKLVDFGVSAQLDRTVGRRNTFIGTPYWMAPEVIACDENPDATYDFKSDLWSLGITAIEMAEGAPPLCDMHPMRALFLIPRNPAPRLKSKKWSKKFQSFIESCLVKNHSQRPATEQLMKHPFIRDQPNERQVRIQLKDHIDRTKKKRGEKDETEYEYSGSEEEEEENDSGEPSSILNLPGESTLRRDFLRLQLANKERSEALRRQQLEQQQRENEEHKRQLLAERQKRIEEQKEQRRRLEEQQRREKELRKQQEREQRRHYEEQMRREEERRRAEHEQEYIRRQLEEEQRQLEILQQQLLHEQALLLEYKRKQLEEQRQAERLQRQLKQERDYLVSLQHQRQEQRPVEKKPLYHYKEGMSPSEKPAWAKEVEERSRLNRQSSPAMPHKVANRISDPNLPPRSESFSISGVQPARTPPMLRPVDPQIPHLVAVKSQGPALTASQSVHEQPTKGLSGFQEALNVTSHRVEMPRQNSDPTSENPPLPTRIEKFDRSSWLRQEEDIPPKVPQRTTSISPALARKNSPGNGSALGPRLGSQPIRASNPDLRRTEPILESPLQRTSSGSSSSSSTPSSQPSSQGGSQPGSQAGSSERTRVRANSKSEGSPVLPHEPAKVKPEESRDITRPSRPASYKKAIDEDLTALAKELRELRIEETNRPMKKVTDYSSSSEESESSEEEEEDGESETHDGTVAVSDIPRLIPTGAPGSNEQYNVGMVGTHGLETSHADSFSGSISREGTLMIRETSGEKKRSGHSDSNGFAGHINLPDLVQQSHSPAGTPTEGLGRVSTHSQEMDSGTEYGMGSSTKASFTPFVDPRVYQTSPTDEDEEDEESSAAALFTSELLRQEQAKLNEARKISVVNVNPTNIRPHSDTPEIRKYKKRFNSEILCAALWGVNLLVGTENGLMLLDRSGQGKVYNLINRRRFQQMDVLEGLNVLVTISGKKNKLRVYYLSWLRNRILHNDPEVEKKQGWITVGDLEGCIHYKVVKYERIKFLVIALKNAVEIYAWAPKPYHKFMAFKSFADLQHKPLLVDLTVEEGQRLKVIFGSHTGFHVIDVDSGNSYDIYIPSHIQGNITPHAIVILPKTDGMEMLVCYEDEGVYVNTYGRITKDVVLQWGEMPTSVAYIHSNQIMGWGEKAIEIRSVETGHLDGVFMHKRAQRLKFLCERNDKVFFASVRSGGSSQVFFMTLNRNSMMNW
# Sequence of UniProt Q8IZ69 (Q8IZ69 whole entry, looked up): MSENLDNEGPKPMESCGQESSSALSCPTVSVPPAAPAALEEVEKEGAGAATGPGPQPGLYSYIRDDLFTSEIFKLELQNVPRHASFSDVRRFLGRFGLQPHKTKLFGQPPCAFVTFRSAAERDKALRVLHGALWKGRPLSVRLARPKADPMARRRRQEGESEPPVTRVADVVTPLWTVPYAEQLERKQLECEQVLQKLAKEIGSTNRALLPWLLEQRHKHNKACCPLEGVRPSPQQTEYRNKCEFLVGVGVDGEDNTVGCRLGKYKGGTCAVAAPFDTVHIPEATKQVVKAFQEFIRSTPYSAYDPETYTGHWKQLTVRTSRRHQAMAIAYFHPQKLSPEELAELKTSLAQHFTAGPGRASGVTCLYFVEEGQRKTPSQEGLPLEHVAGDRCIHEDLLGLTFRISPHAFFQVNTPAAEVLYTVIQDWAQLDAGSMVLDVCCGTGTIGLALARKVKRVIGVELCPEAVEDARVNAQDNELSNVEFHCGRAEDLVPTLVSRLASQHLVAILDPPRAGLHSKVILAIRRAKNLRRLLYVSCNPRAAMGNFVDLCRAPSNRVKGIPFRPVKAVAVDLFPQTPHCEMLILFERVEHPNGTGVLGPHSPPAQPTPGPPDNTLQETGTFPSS
# Sequence of UniProt Q53H54 (Q53H54 whole entry, looked up): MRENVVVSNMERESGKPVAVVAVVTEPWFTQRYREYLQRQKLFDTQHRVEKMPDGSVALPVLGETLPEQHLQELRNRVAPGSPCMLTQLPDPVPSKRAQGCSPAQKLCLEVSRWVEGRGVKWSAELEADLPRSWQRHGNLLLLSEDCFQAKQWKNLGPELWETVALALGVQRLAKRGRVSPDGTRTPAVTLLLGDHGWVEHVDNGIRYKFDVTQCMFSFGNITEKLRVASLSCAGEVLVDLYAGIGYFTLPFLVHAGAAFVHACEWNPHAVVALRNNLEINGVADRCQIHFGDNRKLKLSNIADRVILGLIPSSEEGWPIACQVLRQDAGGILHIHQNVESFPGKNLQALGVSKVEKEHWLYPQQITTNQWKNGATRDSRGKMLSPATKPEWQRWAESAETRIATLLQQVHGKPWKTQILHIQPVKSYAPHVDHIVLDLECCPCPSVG
Target,log2 fold change (alvocidib),log2 fold change (Tubastatin A),log2 fold change [1],log2 fold change (defactinib),log2 fold change [2],log2 fold change (encorafenib),log2 fold change [3],log2 fold change (alisertib),log2 fold change [4],log2 fold change (gefitinib),log2 fold change (lapatinib),log2 fold change (pictilisib),log2 fold change (crizotinib),log2 fold change [5],log2 fold change (duvelisib),log2 fold change (gandotinib),log2 fold change (tozasertib),log2 fold change (doramapimod),log2 fold change (bafetinib),log2 fold change [6]
TRIM25 (UniProt Q14258),0.022,-0.04,0.009,-0.009,0.042,-0.011,-0.058,-0.01,-0.002,-0.029,0.009,-0.031,0.1,0.031,-0.021,0,0.03,-0.036,-0.012,-0.038
TNIK isoform 4 (UniProt Q9UKE5),-0.015,-0.071,0.085,0.148,-0.04,-0.026,-0.097,-0.026,0.247,-0.005,-0.017,0.012,-0.055,0.038,0.004,0.153,0.098,0.205,-0.007,-0.04
TRMT2A (UniProt Q8IZ69),-0.014,-0.144,0.019,0.041,-0.018,0.019,0.098,0.043,0.007,0.007,-0.01,-0.057,-0.017,-0.002,-0.036,-0.03,0.001,-0.002,-0.016,0.009
TNPO3 (UniProt Q9Y5L0),0.003,-0.04,0,-0.007,-0.007,0,-0.108,-0.001,0.023,-0.018,-0.024,-0.001,0.01,-0.015,0.025,-0.006,-0.036,-0.024,-0.028,0.026
TFCP2 (UniProt Q12800),0.015,-0.215,0.169,0.003,0.009,0.093,0.044,0.019,-0.049,-0.033,0.043,0.083,-0.093,0,-0.016,0.098,0.021,0.168,-0.075,0.004
TPM4 isoform 2 (UniProt P67936),0.062,0.03,-0.027,-0.059,0.028,-0.004,-0.077,-0.098,-0.01,-0.004,0.007,0,0.091,0.329 (active),0.011,-0.138,-0.027,0.002,0.075,-0.164
TMPO (UniProt P42167),-0.007,0.018,-0.034,-0.015,0.029,0.035,-0.163,-0.026,-0.025,0.027,0.053,0.029,0.059,0.047,-0.039,-0.033,0.035,-0.037,0.005,-0.04
TRMT12 (UniProt Q53H54),-0.022,-0.106,-0.113,-0.058,0.007,0.041,0.088,-0.031,0.018,0.123,0.064,-0.02,-0.03,-0.289,0.055,-0.054,-0.021,0.059,-0.021,0.14
